The source made the active and inactive calls. Calls come from the whole dose curve.
Assay: qHTS drug screen for cell cycle checkpoint inhibitors in PARPi-resistant BRCA-mutant ovarian cancer cell lines. (AID 1963452)
Details: PEO1/OlaR viability, CellTiter-Glo luminescence, 96 h, stronger effect = lower value
Text: Women's Malignancies Branch, Center for Cancer Research (CCR),
National Cancer Institute (NCI), National Institutes of Health (NIH), Bethesda, MD
Poly (ADP-ribose) polymerase inhibitors (PARPis) have changed the treatment paradigm in breast cancer gene (BRCA) - mutant high-grade serous ovarian carcinoma (HGSC). However, most patients eventually develop resistance to PARPis, highlighting an unmet need for improved therapeutic strategies. Using high-throughput drug screens, we identified ataxia telangiectasia and rad3-related protein/checkpoint kinase 1 (CHK1) pathway inhibitors as cytotoxic and further validated the activity of the CHK1 inhibitor (CHK1i) prexasertib in PARPi-sensitive and -resistant BRCA-mutant HGSC cells and xenograft mouse models. CHK1i monotherapy induced DNA damage, apoptosis, and tumor size reduction. We then conducted a phase 2 study (NCT02203513) of prexasertib in patients with BRCA-mutant HGSC. The treatment was well tolerated but yielded an objective response rate of 6% (1 of 17; one partial response) in patients with previous PARPi treatment. […] BRCA reversion mutation in previously PARPi-treated BRCA-mutant patients was not associated with resistance to CHK1i.
Among others, 1082 oncology drugs, both approved and investigational, were prioritized based on their status in clinical trial development. […] Drugs with average Z-AUC values less than -1.0 in all three cell lines were classified as "hits" resulting in 151 oncology drug hits. The screen also confirmed cross-resistance between olaparib and other PARPis (rucaparib, niraparib, and talazoparib) in PARPi-resistant PEO1/OlaR and PEO4.
[1] G. L. Lin, K. M. Wilson, M. Ceribelli, B. Z. Stanton, P. J. Woo, S. Kreimer, E. Y. Qin, X. Zhang, J. Lennon, S. Nagaraja, P. J. Morris, M. Quezada, S. M. Gillespie, D. Y. Duveau, A. M. Michalowski, P. Shinn, R. Guha, M. Ferrer, C. Klumpp-Thomas, S. Michael, C. McKnight, P. Minhas, Z. Itkin, E. H. Raabe, L. Chen, R. Ghanem, A. C. Geraghty, L. Ni, K. I. Andreasson, N. A. Vitanza, K. E.Warren, C. J. Thomas, M. Monje, Therapeutic strategies for diffuse midline glioma from high-throughput combination drug screening. Sci. Transl. Med. 11, (2019).
[2] T. M. Yamamoto, A. McMellen, Z. L. Watson, J. Aguilera, R. Ferguson, E. Nurmemmedov, T. Thakar, G. L. Moldovan, H. Kim, D. M. Cittelly, A. M. Joglar, E. P. Brennecke, H. Wilson, K. Behbakht, M. J. Sikora, B. G. Bitler, Activation of Wnt signaling promotes olaparib resistant ovarian cancer. Mol. Carcinog. 58, 1770 - 1782 (2019).
PROTOCOL TABLE (as described by Inglese J, Shamu CE and Guy RK. 2007)
SEQUENCE No. (e.g., 1, 2, 3, etc.); […] (e.g., Cells, Incubation, Reagent, etc.); VALUE; DESCRIPTION.
1; Compounds; 20nL; 1536-well white tissue culture-treated plates.
2; Cells; 5 uL; PEO1, PEO4, and PEO1/OlaR cells at 600 cells per well.
3; Incubation; 96 hr; 37C, 95% humidity, 5% CO2.
4; Reagent; 3 uL; CellTiter-Glo (Promega).
5; Incubation; 15 min; room temperature.
6; Detection; Luminescence, PHERAstar (BMG Labtech) plate reader.
NOTES (numbers refer to Sequence numbers above)
1. MIPE 5.0 compounds were acoustically dispensed by Echo Acoustic Liquid Handler (Beckman Coulter Life Sciences). Each compound was plated at an 11-point concentration range with 1:3 dilution. Bortezomib, a proteasome inhibitor (final concentration, 20 uM), was used as a positive.
2. PEO1, PEO4, and PEO1/OlaR were trypsinized and dispensed in 5 uLof growth medium using a Multidrop Combi dispenser at a density of 600 cells per well to allow compounds to be present during the exponential growth phase.
3. Plates were incubated for 96 hours at standard incubator conditions and covered by a stainless steel gasketed lid to prevent evaporation.
4. Three microliters of CellTiter-Glo (Promega) were added to each well.
5. Plates were incubated at room temperature for 15 min with a stainless-steel lid in place.
6. Luminescence readings were taken using PHERAstar (BMG Labtech). […]

[1] = measured here: PEO1 parental Z-AUC

Structure (SMILES) | Z-AUC | Z-AUC [1] | Z-AUC (measured here: PEO4 Z-AUC)
C[N+](C)(C)CC(=O)O | -0.734 (inactive) | 0.456 | -0.678
Cc1ccc(/C=N/NC(=O)c2ccccc2Oc2ccccc2)o1 | 0.785 (inactive) | 0.523 | 0.656
O=C(NC1CCOCC1)c1ccc(-c2cc(-c3cn[nH]c3-c3ccccn3)ccn2)cc1 | 0.761 (inactive) | 0.819 | 0.929
CS(=O)(=O)N(Cc1ccco1)CC(O)Cn1c2ccccc2c2ccccc21 (configuration not stated) | 1.06 (inactive) | 0.549 | 0.481
CC(C(=O)O)c1ccc(-c2ccccc2)c(F)c1 (configuration not stated) | 0.668 (inactive) | 0.939 | 1.4
O=C(O)c1ccccc1C(=O)Nc1ccc(-c2ccccc2)cc1 | 1.24 (inactive) | 0.724 | 0.552
N[C@@]1(C(=O)O)CS(=O)(=O)[C@H]2[C@H](C(=O)O)[C@H]21 | -0.18 (inactive) | 0.223 | 0.235
CC(C)(Cc1ccc2ccccc2c1)NC[C@@H](O)COc1cccc(Cl)c1C#N | 0.779 (inactive) | 1.04 | 0.976
COc1cc(Nc2ncc(F)c(Nc3ccc4c(n3)NC(=O)C(C)(C)O4)n2)cc(OC)c1OC | 0.179 (inactive) | 0.902 | 1.16
Cc1ccc(F)c(NC(=O)Nc2ccc(-c3cccc4[nH]nc(N)c34)cc2)c1 | 1.25 (inactive) | 1.09 | 1.16
COc1ccc(-c2cc(=O)c3c(O)cc(O)cc3o2)cc1O | 0.388 (inactive) | 0.498 | 0.413
CC1(C)CCC(CN2CCN(c3ccc(C(=O)NS(=O)(=O)c4ccc(NCC5CCOCC5)c([N+](=O)[O-])c4)c(Oc4cnc5[nH]ccc5c4)c3)CC2)=C(c2ccc(Cl)cc2)C1 | 0.0291 (inactive) | 0.742 | 0.833
COc1cc2nc(-c3ccc(N4CCN(C)CC4)cc3)nc(NCCN3CCOCC3)c2cc1OC | -0.0476 (inactive) | -0.00961 | -0.573
CN1[C@@H]2CCC[C@@H]1CC(NC(=O)c1nn(C)c3ccccc13)C2 (some centres not stated) | -0.105 (inactive) | -0.292 | 0.149

Reference: PubChem BioAssay (NCATS)
